Screens deposited in PubChem BioAssay by Sanford-Burnham Center for Chemical Genomics.
Most compounds without a hit are left out; they make up all but 3% or so of the library.
SENP8 block-1: inhibitors of human SENP8 protease; inhibition, % at 20 µM; hit rate 0.64% among 360,000; recombinant SENP8, Nedd8 substrate fluorescence; AID 602440; in the data active = inhibition mostly above about 40%, no sharp cut-off; inactive = mostly below about 27%
Target sequence (Q96LD8 whole entry, looked up): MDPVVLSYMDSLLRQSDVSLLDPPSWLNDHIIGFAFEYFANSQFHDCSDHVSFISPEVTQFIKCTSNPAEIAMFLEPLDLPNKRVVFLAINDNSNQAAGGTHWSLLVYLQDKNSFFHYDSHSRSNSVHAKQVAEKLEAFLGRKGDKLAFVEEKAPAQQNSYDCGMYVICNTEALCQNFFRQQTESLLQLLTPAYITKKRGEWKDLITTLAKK
SENP7 block: blocks the human protease SENP7; Q9BQF6; recombinant SENP7, Z-RLRGG-aminoluciferin luminescence, 40 min; inhibition, % at 5 µM; hit rate 1.5% among 330,000; AID 434973;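 active = inhibition above about 50% at the single test dose, limit read from the data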
SENP8 block-2: SENP8 protease inhibition | Q96LD8 | purified SENP8, Z-RLRGG-aminoluciferin cleavage, luminescence | inhibition, % at 10 µM | hit rate 1.2% among 330,000; in the data active = inhibition above about 50%
TRAIL sens C8: caspase-8 TRAIL sensitization | hit rate 1% among 360,000 | inhibition (viability loss, TRAIL sensitization), % at 10 µM | NB7+C8 cells + TRAIL, ATPlite viability luminescence;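 active = compounds causing at least 50% loss of cell viability in the single-dose screen, relative to plate controls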
SENP6 inh: blocks the human protease SENP6; hit rate 1.8% among 330,000; Recombinant SENP6 catalytic domain, aminoluciferin luminescence; AID 2599; inhibition, % at 10 µM;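 active = inhibition above about 50% at the single tested dose, limit read from the data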
PPC-1+TRAIL kill: PPC-1 cancer cell killing with TRAIL present; hit rate 0.41% among 220,000; PPC-1 cells + TRAIL, ATPLite viability luminescence; cell killing (% activity), % at 4 µM or 5 µM; AID 1443;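 active = cell killing above 50% in the first pass at 4 µM, then a duplicate retest at 5 µM averaging 50% or more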
SENP8 confirm: human SENP8 inhibition, confirmed | inhibition, % at 12.5 µM | hit rate 40% among 6,200 | Recombinant SENP8, Z-RLRGG-aminoluciferin luminescence, 60 min | shares compounds with SENP7 block | AID 488912;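 active = mean inhibition across replicates above about 50%, limit read from the data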
SENP6 confirm: human SENP6 inhibition, confirmed; inhibition, % at 12.5 µM; recombinant SENP6, Z-RLRGG-aminoluciferin luminescence; shares compounds with SENP7 block; hit rate 58% among 6,200
SENP7 confirm: confirmation of human SENP7 protease inhibitors | inhibition, % at 12.5 µM | recombinant SENP7, Z-RLRGG-aminoluciferin luminescence, 40 min | shares compounds with SENP7 block | AID 488917 | hit rate 69% among 6,200
Casp3 SENP sel: selectivity test for SENP inhibitors: human caspase-3 inhibition | shares compounds with SENP7 block | purified caspase-3, Z-DEVD-aminoluciferin luminescence, 60 min | inhibition, % at 12.5 µM | hit rate 60% among 6,200;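 active = mean inhibition above about 50%, limit read from the data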
Target sequence (P42574 28-227 limits assumed): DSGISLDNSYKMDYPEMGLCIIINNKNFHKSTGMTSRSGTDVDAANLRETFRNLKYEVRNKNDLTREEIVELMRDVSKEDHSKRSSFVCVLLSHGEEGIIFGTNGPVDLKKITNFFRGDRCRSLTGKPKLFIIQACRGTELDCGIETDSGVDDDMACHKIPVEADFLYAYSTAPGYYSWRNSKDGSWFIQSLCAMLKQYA
Luc interf: counter-screen for SENP inhibitors: luminescence interference. shares compounds with SENP7 block. Pre-incubated SENP8/Z-RLRGG-aminoluciferin, luciferase luminescence interference. inhibition, % at 12.5 µM. hit rate 39% among 6,200. AID 488919;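 active = mean inhibition above about 50% when retested at one dose, limit read from the data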
Each line names hits and unclear results; the compound was inactive in the other large screens (follow-up assays come after a bar, where shown).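 The calls were made as follows, unless noted: active = mean inhibition above about 50% in the one-dose retest (limit read from the data); inactive = the rest.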

CC(=O)N1CCN(CC(=O)Nc2c(Cl)ccc(C)c2Cl)CC1	none
CC(C)C[C@H]1CN(CCCC[C@H]2CNC(=O)C(=O)N2CCc2ccc(O)cc2)C(=O)C(=O)N1Cc1ccccc1	none (no result: SENP7 block, SENP8 block-2, SENP6 inh, PPC-1+TRAIL kill)
O=c1c2oc3ccccc3c2ncn1Cc1ccc(Cl)cc1	none
Cc1ccc(-c2csc3nc[nH]c(=S)c23)cc1	none
Cc1c(C(=O)Nc2ccccc2)csc1-c1ccccc1	SENP7 block 95, SENP8 block-2 60, TRAIL sens C8 67, SENP6 inh 57 | SENP8 confirm inactive | SENP6 confirm inactive | SENP7 confirm 84 | Casp3 SENP sel inactive | Luc interf inactive
CN(C)c1ccc(N=Nc2ccc(S(N)(=O)=O)cc2)cc1	none (no result: PPC-1+TRAIL kill)
CS(=O)(=O)N1CCN(c2ccc(NC(=O)C(c3ccccc3)c3ccccc3)cc2)CC1	none
O=[N+]([O-])c1ccc(C=Nc2cccc3ccccc23)s1	SENP6 inh 58.1 | SENP8 confirm inactive | SENP6 confirm inactive | SENP7 confirm inactive | Casp3 SENP sel inactive | Luc interf inactive
COc1ccc(/C=C(\C#N)C(=O)Nc2cccc(C)n2)cc1	SENP8 block-2 51, SENP6 inh 50 (no result: PPC-1+TRAIL kill) | SENP8 confirm inactive | SENP6 confirm inactive | SENP7 confirm inactive | Casp3 SENP sel inactive | Luc interf inactive
C=CCn1c(NC(=O)c2ccccc2Cl)c(C#N)c2nc3ccccc3nc21	SENP8 block-2 97, SENP6 inh 94 | SENP8 confirm inactive | SENP6 confirm 73 | SENP7 confirm 66 | Casp3 SENP sel inactive | Luc interf inactive
CCCSc1ccc(C(=O)Nc2ccc(F)cc2F)cn1	SENP7 block 67.9, SENP6 inh 52.5 | SENP8 confirm inactive | SENP6 confirm inactive | SENP7 confirm inactive | Casp3 SENP sel inactive | Luc interf inactive
COc1ccccc1/C=C/C(=O)Nc1ccc2c(c1)OCCO2	SENP7 block 60.0, SENP8 block-2 51.6, TRAIL sens C8 75.4, SENP6 inh 67.4, PPC-1+TRAIL kill 56.2 | SENP8 confirm 68.2 | SENP6 confirm 66.1 | SENP7 confirm 86.1 | Casp3 SENP sel inactive | Luc interf 63.0
CC(=O)C[C@H](O)CC(=O)[C@H]1OC(=O)CCCCCCCc2ccccc21	none (no result: PPC-1+TRAIL kill)
CC1CC1C(=O)N1CCN(S(=O)(=O)c2cccc(F)c2)CC1 (stereo not drawn)	none (no result: PPC-1+TRAIL kill)
COc1ccc(NC(=O)c2cc3ccccn3n2)cc1	SENP7 block 69, SENP8 block-2 58, SENP6 inh 71 | SENP8 confirm 77 | SENP6 confirm 75 | SENP7 confirm 94 | Casp3 SENP sel 88 | Luc interf 79
CC(C)c1cc(C(N)=O)c(NC(=O)c2cccc(COc3ccc(Cl)cc3)c2)s1	SENP6 inh 84.3 | SENP8 confirm 97.5 | SENP6 confirm 95.0 | SENP7 confirm 99.2 | Casp3 SENP sel inactive | Luc interf 91.1
COc1ccc(C)cc1Nc1n[n+](-c2ccccc2)c(-c2ccc(SC)cc2)s1	SENP8 block-2 60, SENP6 inh 69 (no result: PPC-1+TRAIL kill) | SENP8 confirm inactive | SENP6 confirm 66 | SENP7 confirm 89 | Casp3 SENP sel 78 | Luc interf 70
OCCNCC(O)Cn1c2ccccc2c2ccccc21 (stereo not drawn)	none
CCOc1ccc2nc(NC(=O)Cc3cccs3)sc2c1	SENP6 inh 64 | SENP8 confirm 57 | SENP6 confirm 54 | SENP7 confirm 80 | Casp3 SENP sel inactive | Luc interf inactive
